Over roughly 33,000 sequences, “E-score (-0.5 to 0.5)” has its median near -0.016; the highest 2% begin near 0.3. The sample as a whole holds a higher share of the highest values than the screen did.
biological target: T1, Yer184c (UniProt P39961); assay: PBM E-score (8-mer binding enrichment) (E-score (-0.5 to 0.5)); higher = stronger / more preferred TF binding; settings: protein concentration: 100 nM; construct: GST-full length
T1 sequence: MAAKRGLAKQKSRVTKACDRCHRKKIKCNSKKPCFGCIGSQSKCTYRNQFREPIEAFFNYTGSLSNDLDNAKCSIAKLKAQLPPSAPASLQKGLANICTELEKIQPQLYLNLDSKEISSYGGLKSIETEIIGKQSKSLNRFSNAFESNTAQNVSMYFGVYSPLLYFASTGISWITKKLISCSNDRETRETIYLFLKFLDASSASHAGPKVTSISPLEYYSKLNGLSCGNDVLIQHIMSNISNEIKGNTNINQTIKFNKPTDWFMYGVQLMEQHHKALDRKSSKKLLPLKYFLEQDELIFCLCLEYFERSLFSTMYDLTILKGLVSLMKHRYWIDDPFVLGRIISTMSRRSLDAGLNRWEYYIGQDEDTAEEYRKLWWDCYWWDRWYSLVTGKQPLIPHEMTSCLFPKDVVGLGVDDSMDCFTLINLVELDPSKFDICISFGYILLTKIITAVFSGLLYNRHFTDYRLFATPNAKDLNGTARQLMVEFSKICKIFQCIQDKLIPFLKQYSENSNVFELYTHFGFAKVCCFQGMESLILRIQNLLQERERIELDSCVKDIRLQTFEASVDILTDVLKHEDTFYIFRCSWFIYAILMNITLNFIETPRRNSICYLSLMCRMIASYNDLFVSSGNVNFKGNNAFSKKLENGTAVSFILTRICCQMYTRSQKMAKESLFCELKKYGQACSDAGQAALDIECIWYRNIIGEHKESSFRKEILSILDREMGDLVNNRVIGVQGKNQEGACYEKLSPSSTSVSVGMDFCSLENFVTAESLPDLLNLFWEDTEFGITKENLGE
How it was run: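 Using PURExpress in vitro transcription/translation, GST-tagged yeast transcription factors were made in full-length or DNA-binding-domain form. These were applied at about 100-200 nM to double-stranded universal all-10-mer Agilent arrays, and bound protein was detected with fluorescent anti-GST. Scans were normalised with masliner before the Universal PBM Analysis Suite assigned E-scores to ungapped eight-base words pooled with their reverse complements.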

Sequence | PBM E-score
CCTAAAGG | -0.122
ATTCCGGA | 0.436
GAATACGA | 0.118
GATCGGGC | 0.00638
GAACAATA | 0.313
CCGGCGCA | 0.277
GATAAAAA | 0.29
AAATCGGA | 0.308
GCCGGCAA | 0.424
ACCGGGAT | 0.256
CCGCGGGA | 0.324
CTCTAGTC | -0.244
CCGGAAGA | 0.344
GCAGCAGC | -0.0995
GTAAGGCA | -0.206
CAAATAGC | 0.0894
GCCGGCGA | 0.311
ATTGCCGA | 0.311
CATGCCGG | 0.366
CCAAGCGG | -0.15
ACGGCGCG | 0.232
AAAATTTA | 0.228
GATGCCGC | 0.106
CGGGATAG | 0.102
ACGCGCAA | 0.156

Sequence | PBM E-score
CCTGGAGA | -0.035
ACCCGCGG | 0.351
TCTCGGCA | 0.35
ACGCGGAG | 0.143
AGAGCCAT | -0.101
AAGGCCCG | -0.093
ATCCGACG | 0.155
ATCTCCAG | -0.0032
TACCAAAA | 0.0716
TCAACACA | 0.179
TAAAGCGA | 0.0559
AGTCTTGG | -0.0577
TAAGGTGA | -0.0772
GCTCTTCC | 0.0925
CCGTCCAG | 0.122
CCGGCGGA | 0.369
GGTTACAA | 0.23
TGGTTGAA | -0.0916
ACTTCTCG | 0.17
AAGGGCCC | -0.28
GCGGCGAA | 0.27
CCCCAGGG | -0.297
ACGAGCCG | 0.22
GCATCGGC | 0.176
CACTCCGC | -0.0284

Sequence | PBM E-score
AGCCACTA | -0.112
CTATCGGA | 0.319
CTGGAACA | 0.122
AATAGTGT | 0.267
AGGCGGAA | 0.195
ACTTCGGC | 0.269
AGCACCAT | -0.291
GCGGCGCC | 0.299
CTGGGCGA | -0.206
CCCCGGAC | 0.0445
CGTCCGAA | 0.239
GGATATGA | 0.0918
CGCTAATC | -0.0149
ATCCCATG | -0.297
GCATCCCC | -0.168
TACGGCAA | 0.158
CTGCCTCC | -0.339
ACGGGACC | -0.109
TCGGTAAA | 0.296
ATCAGGAT | 0.115
CCGCCGAG | 0.304
CGATCCGA | 0.305
CGGAGCGC | 0.107
GATGAGCC | -0.0364
ACCGGAAA | 0.376

Sequence | PBM E-score
AATCGGAG | 0.216
CAACTGAC | -0.106
AAAAATTA | 0.253
TCTCGGAA | 0.334
GCTTCCGA | 0.306
AGAGTGAG | -0.128
CCGGCTGA | 0.327
GCCCGGAC | 0.192
CGTATTGC | 0.0559
GTCGGCAA | 0.263
GAGCCGTA | 0.307
AACCGGGC | 0.187
AGACCGAA | 0.305
CTCCGGAG | 0.416
AGCCGATA | 0.142
CGGCACTC | 0.124
ACAATTGT | 0.097
CACTTCTA | -0.133
GATAAACC | 0.208
CGGCCACA | 0.194
ATTTATAA | 0.326
AGCGGATA | 0.0602
CGGACGAA | 0.353
GCAAGAAA | 0.161
GGCAGGTA | -0.0757

Sequence | PBM E-score
GCCCGAAA | 0.171
GGGGCCGA | -0.192
ATATATTG | 0.0957
ATAATAAA | 0.276
AGTTCGAG | -0.00888
GTATAAAC | 0.256
GTTGCCCA | -0.0158
TACCGGGA | 0.207
GCTGTGCC | -0.0243
CCAGCCCA | -0.258
CTTTGCCA | 0.034
CCCGAACA | 0.0635
AATTTTAC | 0.176
GATCTGAC | -0.0541
ATAGAGAA | 0.103
CTTTCCGA | 0.3
GCACCGGC | 0.234
ATTTCTCC | 0.122
CAACCGGA | 0.373
AACCGAGT | 0.0155
AGACCAAC | -0.108
TCCGGAGA | 0.397
TCATAGGA | -0.0683
AGTCCCAT | -0.173
CGACCGAA | 0.273

Sequence | PBM E-score
AGTAATAC | 0.106
GTCTCCGA | 0.243
CCTGCATA | -0.105
ATCCGTAC | 0.195
CTTCTGAC | -0.218
TGGATAAA | 0.18
CCTCCGAA | 0.0955
CCCTTGAA | -0.0291
CGGATGAA | 0.351
ATTAACCA | -0.114
AGCCGAGA | 0.326
TCATCGCA | -0.0385
AGGCTTCA | -0.108
ATATATCG | 0.312
GACCCGGA | 0.212
CGCCACCG | -0.156
GATTGCCA | -0.0755
ATAGGAGG | -0.285
AGCCCTCC | -0.201
CATCGCAG | -0.28
CTCGGACA | 0.306
CCGGGATC | 0.339
GCATCGGA | 0.307
CCGGACCG | 0.353
CCATCTTC | 0.173

Sequence | PBM E-score
ACGGCGTA | 0.0111
CCCTAGAC | -0.189
ATTCCCAC | -0.171
ACCCCACA | -0.308
ACCGAAGC | 0.1
AGAGTTTC | -0.0656
CTTCCCGA | 0.148
ATTCCCGA | 0.162
AAACGATC | 0.161
CATCCGTC | -0.0104
AGTAATAT | 0.338
CTCCGTAA | 0.0982
ACCTTGAG | -0.0404
ACCTCGGC | 0.238
CACGTTCC | -0.176
GGGATAAA | 0.195
AACCCGAA | 0.14
GACTCCGA | -0.0256
CTCCAGTC | -0.195
AACCGACT | 0.0723
ACGCTTTA | -0.0723
AGCCCGGC | 0.309
CATTTCGC | 0.0218
ATTTATAC | 0.28
AATTTCCC | 0.0065

Sequence | PBM E-score
AGCCGAAC | 0.279
GGCTATCA | 0.131
ATGATAAA | 0.271
ACCACGAT | -0.0131
TATTCGAA | -0.106
ATCCGGAA | 0.418
CGATGCAA | -0.00579
AGATTCAC | -0.157
AAAAATAA | 0.237
ACCGAATA | 0.173
ATCCGCAG | 0.123
CCCGCGGG | 0.3
TACCGGAA | 0.409
CCGCGGCG | 0.326
CGTCGGAA | 0.24
AGCCCGTA | -0.276
AGGTAAAG | 0.106
ACTCGCCG | 0.131
CGGCCTTA | 0.291
AACGGACA | 0.202
ACCAGCTC | -0.141
CCTAAAAA | 0.105
TATCTGAA | 0.108
AAGTATCC | 0.0522
ATATATAC | 0.317

Sequence | PBM E-score
CACGGAAA | 0.345
ACCCGGGA | 0.367
CAATGGAG | -0.164
AGGCCGGA | 0.247
ACCGGAAG | 0.279
ACATCCGG | 0.397
CAGAAGGA | -0.224
AGGCGGCA | -0.0565
CAATTTGC | -0.0817
ATTTTCGC | 0.111
ACCCTCCC | 0.0834
CGTTGTTC | -0.00041
CTAATATA | 0.118
ACCGCGGG | 0.291
GATTTCGC | 0.312
AGATTCCG | 0.338
ACCGGAGC | 0.247
AGCCGCGA | 0.133
CGGTGCGA | 0.00174
CATTTCCG | 0.3
CCGGGTAC | 0.117
GATTGGGA | -0.133
